Assay results reported in PubChem BioAssay AID588689 (Southern Research Specialized Biocontainment Screening …, 2011).
Hit rate of the full screen: of about 340,000 compounds, about 1,000 (0.29%) were called active. Cut-off read from the data, not from the text of the source: inconclusive = inhibition above about 29% without an active follow-up result; inactive = below that. Not all results are given here. Entries with a potency or affinity are not part of this list.

Target: Genome polyprotein (Dengue virus type 2 (strain 16681-PDK53)) (UniProt P29991)
Test: flavivirus cap methylation enzyme inhibition – biochemical, confirmation dose response, primary screen (AID 588689)
Conditions: Dengue-2 NS5 methyltransferase capping enzyme assay, at 25 µM, stronger effect = higher value
[1] = measured here: pilot screen replicate inhibition

SMILES	inhibition	inhibition [1] [%]
COc1ccc(S(=O)(=O)NNC(=O)c2cccs2)cc1	-2.33% (inactive)	
O=C(O)c1[nH]c2ccc([N+](=O)[O-])cc2c1-c1ccccc1	10.3% (inactive)	
COc1ccc(S(=O)(=O)Nc2c(C(=O)O)[nH]c3ccccc23)cc1OC	1.6% (inactive)	
COc1cc(C(=O)Nc2c(C(=O)O)[nH]c3ccccc23)cc(OC)c1OC	-6.62% (inactive)	
O=c1[nH]c2ccccc2c(O)c1-c1ccccc1[N+](=O)[O-]	-7.29% (inactive)	
CSc1nsc(SCC(=O)Nc2ccc(NC(C)=O)cc2)n1	2.42% (inactive)	
COc1ccccc1CNS(=O)(=O)c1cccc2nsnc12	3.22% (inactive)	
Cc1ccc(NC(=O)CSCC(=O)NCc2cccc(C(F)(F)F)c2)cc1	0.73% (inactive)	
O=C(CSc1nc(O)c(C(c2ccccc2)c2ccccc2)c(=O)[nH]1)N1CCOCC1	-5.31% (inactive)	
Cc1ccccc1-n1cnnc1SCC(=O)Nc1cccnc1Cl	2.99% (inactive)	
CCCCOC(=O)c1ccc(NC(=O)C(=O)NCc2cccnc2)cc1	-1.56% (inactive)	
N=C1C(c2nc3ccccc3s2)=C(O)CN1Cc1ccco1	-1.36% (inactive)	
Nc1nc(CSC(=S)N2CCOCC2)nc(Nc2ccccc2)n1	1.28% (inactive)	
Cc1ccc(CNC(=O)C2CCC(=O)N2C(C)C)cc1 (centres undefined)	-1.99% (inactive)	
COc1cc(/C=C2\SC(=O)N(c3ccccc3Cl)C2=O)cc([N+](=O)[O-])c1O	-6.99% (inactive)	
O=C(NN1C(=O)/C(=C/c2ccc(O)c([N+](=O)[O-])c2)SC1=S)c1ccccc1Cl	-3.59% (inactive)	
CCc1cccc(N(C(=O)c2csnn2)C(C(=O)NC(C)(C)C)c2ccccn2)c1 (centres undefined)	-5.18% (inactive)	
CCC(C)NC(=O)Nc1ccccc1C (centres undefined)	-2.79% (inactive)	
CCC(=O)c1ccc(OCC(O)CN2CCN(S(=O)(=O)N3CCCCC3)CC2)cc1 (centres undefined)	5.46% (inactive)	
Cc1c(O)c2ccccc2oc1=O	-7.95% (inactive)	
O=c1oc2ccccc2c2c1C(O)CO2 (centres undefined)	-7.16% (inactive)	
OCC1OC2C(NC(=S)N2c2ccccc2)C(O)C1O (centres undefined)	0.77% (inactive)	
COc1ccc(C(c2c(C)[nH][nH]c2=O)c2c(C)[nH][nH]c2=O)cc1Br	-3.47% (inactive)	

SMILES	inhibition	inhibition [1] [%]
Nc1ccccc1O	-6.55% (inactive)	
Oc1ccccc1O	0.73% (inactive)	
O=C(Nc1ccc2c(c1)OCO2)N1CCN(Cc2ccco2)CC1	0% (inactive)	
COc1ccc(NCc2ccc([N+](=O)[O-])s2)c(OC)c1	7.28% (inactive)	
COc1ccc(OC)c(N2C(=O)c3cccnc3C2=O)c1	0.65% (inactive)	1.22
COc1ccc(OC)c(N2C(=O)CCCC2=O)c1	-1.93% (inactive)	
COc1ccc(N2C(=O)/C(=C/c3ccc([N+](=O)[O-])cc3)N=C2C)c(OC)c1	-3.69% (inactive)	
COc1ccc(NC(=S)N2CCC(C(=O)c3ccc(C)cc3)CC2)cc1	-11.5% (inactive)	
Cc1ccc(C2=NNC(C(O)C(O)C(O)CO)S2)cc1 (centres undefined)	-8.04% (inactive)	
O=C(CCN1C(=O)/C(=C/c2ccccc2Cl)SC1=S)NNC(=O)c1ccccc1O	-5.13% (inactive)	
COc1ccccc1/C=C1\SC(=S)N(CCC(=O)Nc2ccc(C(=O)O)c(O)c2)C1=O	19.8% (inactive)	
O=C(CCN1C(=O)S/C(=C/c2ccccc2)C1=O)Nc1ccc(C(=O)O)c(O)c1	25.9% (inactive)	
O=C(CCN1C(=O)S/C(=C/c2ccc(F)cc2)C1=O)Nc1ccc(O)c(C(=O)O)c1	19.6% (inactive)	
O=C(CCN1C(=O)/C(=C/c2cccs2)SC1=S)Nc1ccc(C(=O)O)c(O)c1	15% (inactive)	
O=C(CCN1C(=O)/C(=C/c2ccccc2Cl)SC1=S)Nc1ccccn1	1.55% (inactive)	
O=C(CN1C(=O)S/C(=C\C=C\c2ccccc2)C1=O)Nc1ccccc1C(=O)O	24.3% (inactive)	
O=C(CCN1C(=O)/C(=C\C=C\c2ccccc2)SC1=S)Nc1ccc(C(=O)O)cc1	9.75% (inactive)	
CCN(Cc1nc2cc(Cl)ccc2c(=O)[nH]1)C(=O)c1cccc(NC(=O)c2cccs2)c1	-6.19% (inactive)	
Cc1ccc(NC(=O)CCC(=O)c2ccccc2)cc1	-17.5% (inactive)	
Cc1ccc(S(=O)(=O)NCCN2CCOCC2)c(C)c1C	3.68% (inactive)	
O=C(Cc1ccc(Cl)cc1)N1CCC2(CC1)NCCc1[nH]cnc12	-10.7% (inactive)	
Cc1cc(NC(=O)CCC(=O)N(c2ccc(F)cc2)C(C(=O)NC2CCCC2)c2cccnc2)no1 (centres undefined)	6.51% (inactive)	
O=C(CCCN1C(=O)/C(=C/c2ccc3c(c2)OCO3)SC1=S)Nc1cccc(C(=O)O)c1	0.32% (inactive)	

SMILES	inhibition	inhibition [1] [%]
O=C(CCN1C(=O)/C(=C/c2ccc3c(c2)OCO3)SC1=S)Nc1ccccc1	2.89% (inactive)	
CC(C)c1ccc(C2N3CC4([N+](=O)[O-])CN2CC([N+](=O)[O-])(C3)C4(C)C)cc1 (centres undefined)	-2.65% (inactive)	
COc1ccc(/C=C2/NC(=O)N(Cc3ccccc3F)C2=O)cc1OC	0.77% (inactive)	
COc1ccc(/C=C2\C(=O)NC(=O)c3ccccc32)cc1OC	25.5% (inactive)	
COc1ccc2c(c1)C(=O)N(c1ccccc1OC)C(=O)C2	0.7% (inactive)	
COc1ccccc1N1C(=O)Cc2ccccc2C1=O	1.63% (inactive)	
COc1ccc(C)cc1CN1C(=O)c2ccccc2C1=O	-12.4% (inactive)	
COc1ccc(C=O)cc1CN1C(=O)c2ccccc2C1=O	5.3% (inactive)	
O=c1cc(Cl)[nH]c(=O)n1Cc1ccc(F)cc1	-9.54% (inactive)	
Cc1cc(C)cc(NC(=O)c2ccc(NC(=O)c3ccco3)cc2)c1	-0.32% (inactive)	
N#CCC(=O)Nc1ccc(C(=O)NNC(=O)CCN2CCN(c3ccccc3)CC2)cc1	-13.1% (inactive)	
CCC[C@@H](CN1CCC[C@H]1CN1C(N)=NC[C@H]1CC(C)C)N1C[C@@H](Cc2ccccc2)N(CCCC2CCCC2)C1=N	-0.66% (inactive)	-1.83
CC(CN1CCN(Cc2ccccc2)CC1)OC(=O)c1ccco1 (centres undefined)	2.3% (inactive)	
O=C(O)C/C(=C\c1ccc(N2CCOCC2)c([N+](=O)[O-])c1)c1nc2ccccc2s1	6.96% (inactive)	
O=C(O)CC/C(=C\c1ccc(N2CCOCC2)c([N+](=O)[O-])c1)c1nc2ccccc2s1	24% (inactive)	
CN(c1ccccc1)c1ccc(/C=C(\CCC(=O)O)c2nc3ccccc3s2)cc1[N+](=O)[O-]	26.1% (inactive)	
Cc1ccc(/C=C(\CCC(=O)O)c2nc3ccccc3s2)cc1[N+](=O)[O-]	13.8% (inactive)	
COc1ccc(NC(=O)C2CCCCN2S(=O)(=O)c2ccc(F)cc2)cc1 (centres undefined)	-2.91% (inactive)	
Cc1csc2nc(=O)c3ccccc3n12	-0.7% (inactive)	
Cc1cccc(NCc2cc(Cl)cc(Cl)c2O)n1	-2.76% (inactive)	
Oc1c(Cl)cc(Cl)cc1CNc1nc2ccccc2[nH]1	-17.7% (inactive)	
O=C(CSc1nnc2scc(-c3ccccc3)n12)NCc1ccc2c(c1)OCO2	-2.59% (inactive)	
NC1=C(Cl)C(=O)c2ccccc2C1=O	-5.02% (inactive)	

SMILES	inhibition	inhibition [1] [%]
Nc1c(Cl)cc2c(c1Oc1ccccc1)C(=O)c1ccccc1C2=O	0% (inactive)	
Cc1cc(C)n(CC(=O)NNC(=O)COc2ccc(Cl)cc2Cl)n1	-9.01% (inactive)	
COc1ccc2c(c1)[nH]c1c(=O)n(CCN3CCOCC3)cnc12	-4.77% (inactive)	
O=C(CN(C(=O)Cn1nnc(-c2ccc(F)cc2)n1)c1ccc(F)cc1)NC1CCCC1	-4.85% (inactive)	
O=C(NCc1cccs1)c1nc2c(nnn2Cc2ccc(F)cc2)c(=O)[nH]1	-3.42% (inactive)	
O=C(NCc1ccco1)c1nc2c(nnn2Cc2ccccc2Cl)c(=O)[nH]1	-1.35% (inactive)	
COc1cc(/C=C2\SC(=O)N(c3ccc(Cl)cc3)C2=O)cc([N+](=O)[O-])c1O	3.7% (inactive)	
COc1cc(/C=C2\SC(=O)N(Cc3ccc(F)cc3)C2=O)cc([N+](=O)[O-])c1O	14.6% (inactive)	
CC(C)c1ccc(CCNC(=O)CCNS(=O)(=O)c2ccc(Br)cc2)cc1	2.95% (inactive)	
CC1CCCN(CCCOc2ccc(Br)cc2Cl)C1 (centres undefined)	-5.92% (inactive)	
C=CCn1c(SCC(=O)c2[nH]c(C)c(C(=O)OCC)c2C)nc2scc(-c3ccccc3)c2c1=O	0.73% (inactive)	
Nc1ccccc1-c1nnc(SCc2ccccc2F)[nH]c1=O	2.71% (inactive)	
O=c1cc(-c2ccccc2)nc(SCc2ccccc2F)[nH]1	-2.34% (inactive)	
CCSc1nnc2c(n1)OC1(CCCC1)Nc1ccccc1-2	-4.17% (inactive)	
CCC1Nc2ccccc2-c2nnc(SC)nc2O1 (centres undefined)	6.45% (inactive)	
Cc1[nH]c(C)c(S(=O)(=O)N(Cc2ccccc2)C(C)C)c1C(=O)N1CCCC1	-0.98% (inactive)	
COc1ccc(S(=O)(=O)N2CCN(C(=O)CCOc3ccccc3)CC2)cc1OC	4.1% (inactive)	
O=C(O)c1cccc2c1-c1c(cccc1[N+](=O)[O-])C2	-1.17% (inactive)	
O=C(O)C1CCC(NSc2ccccc2[N+](=O)[O-])CC1 (centres undefined)	7.73% (inactive)	
CCN(CC(=O)Nc1ccc(NC(C)=O)cc1)C(=O)c1ccc(N2CCC(C)CC2)c([N+](=O)[O-])c1	-0.77% (inactive)	
CCN(CC(=O)Nc1ccc(NC(C)=O)cc1)C(=O)c1ccc(NC2CC2)c([N+](=O)[O-])c1	-1.48% (inactive)	
O=C(O)c1ccccc1NSc1ccccc1[N+](=O)[O-]	21.6% (inactive)	
Cc1ccc2c(c1C)NC(C(=O)O)C1CC=CC21 (centres undefined)	9.74% (inactive)	
